{"source": "PubChem BioAssay AID2284109", "about": "(EPA ToxCast)", "note": "Activity calls are given as the source filed them. Rule for the calls: active = hit-call score of the fitted dose curve at least 0.9, where 1 is the maximum; inactive = score below 0.9.", "data": [{"target": "human p38beta (SAPK2) CMGC Kinase, MAPK11 (gene 5600) (UniProt Q15759)", "sequence (Q15759 whole entry, looked up)": "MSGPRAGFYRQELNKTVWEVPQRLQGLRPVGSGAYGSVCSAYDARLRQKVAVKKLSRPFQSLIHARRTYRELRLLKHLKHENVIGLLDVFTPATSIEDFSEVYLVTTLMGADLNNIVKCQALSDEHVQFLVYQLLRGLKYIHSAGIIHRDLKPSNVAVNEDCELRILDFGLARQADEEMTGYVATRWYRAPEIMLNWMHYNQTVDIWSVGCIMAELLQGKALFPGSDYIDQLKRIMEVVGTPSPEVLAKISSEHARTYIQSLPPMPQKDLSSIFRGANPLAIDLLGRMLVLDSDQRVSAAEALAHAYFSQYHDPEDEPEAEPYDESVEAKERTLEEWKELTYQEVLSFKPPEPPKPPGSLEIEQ", "assay": "ERF_KP_ENZ_hMAPK11: Eurofins (ERF) Enzymatic Radiometric [10 uM ATP] KinaseProfiler LeadHunter Assay for human p38beta (SAPK2) CMGC Kinase", "method": "ERF_KP_ENZ_hMAPK11 is a biochemical, single-readout assay that uses extracted gene-proteins in a cell-free assay. Measurements were taken 0.66 hour after chemical dosing in a 96-well plate. See SAPK2 (p38beta) Human CMGC Kinase Enzymatic Radiometric Assay [10 uM ATP], KinaseProfiler.ERF_KP_ENZ_hMAPK11 is an assay component calculated from the ERF_KP_ENZ_hMAPK11 assay. It is designed to measure enzyme activity using a type of enzyme reporter as detected by scintillation counting with radiometry technology.Data from the assay component ERF_KP_ENZ_hMAPK11 was analyzed at the assay endpoint, ERF_KP_ENZ_hMAPK11, in the positive analysis fitting direction relative to DMSO as the negative control and baseline of activity. Using a type of enzyme reporter, loss-of-signal activity can be used to understand changes in enzymatic activity as they relate to gene MAPK11. To generalize the intended target to other relatable targets, this assay endpoint is annotated to the kinase intended target family, where the subfamily is serine/threonine kinase.\nSAPK2b (h) is incubated with 25 mM Tris pH 7.5, 0.02 mM EGTA, 0.33 mg/mL myelin basic protein, 10 mM MgAcetate and [gamma-33P]-ATP (specific activity and concentration as required). The reaction is initiated by the addition of the Mg/ATP mix. […]", "values": [{"smiles": "O=C(/C=C/c1ccc(O)cc1)CC(=O)/C=C/c1ccc(O)cc1", "AC50": "0.293 nM (active)"}]}]}
